{"source": "PubChem BioAssay AID641", "about": "(Vanderbilt High Throughput Screening Facility, 2007)", "note": "In all, about 58,000 compounds went through this assay and about 3,400 (5.9%) were called active. The full list was thinned out, with actives kept by preference. Unmarked numbers belong to inactive results.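 How the source made its calls: active means luminescence count or its row- and column-corrected plate score outside the 99.7% band of the plate's sample wells, on either side; inactive means the rest.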", "data": [{"molecular_target": "D(1A) dopamine receptor (Homo sapiens) (UniProt P21728)", "sequence (P21728 whole entry, looked up)": "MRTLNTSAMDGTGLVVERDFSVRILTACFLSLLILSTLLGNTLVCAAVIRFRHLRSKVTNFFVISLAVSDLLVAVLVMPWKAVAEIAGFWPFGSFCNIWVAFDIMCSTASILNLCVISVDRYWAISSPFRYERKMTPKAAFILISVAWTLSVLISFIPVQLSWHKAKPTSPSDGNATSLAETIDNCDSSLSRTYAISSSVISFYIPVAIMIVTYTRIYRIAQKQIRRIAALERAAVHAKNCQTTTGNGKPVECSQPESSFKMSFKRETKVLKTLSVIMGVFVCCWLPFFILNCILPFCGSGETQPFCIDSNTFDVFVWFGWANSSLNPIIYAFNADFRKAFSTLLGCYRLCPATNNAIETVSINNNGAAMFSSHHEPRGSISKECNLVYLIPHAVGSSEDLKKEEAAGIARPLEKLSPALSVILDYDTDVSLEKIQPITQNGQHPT", "assay": "D1 CRE-luciferase signal change, two-sided – cell-based, HEK293 D1, dopamine EC30, D1 allosteric modulator project, primary screen (AID 641)", "settings": "dopamine EC30 potentiation, at 10 µM, actives deviate in either direction", "values": [{"smiles": "COc1ccc(C(=O)n2nc(-c3ccc(Cl)cc3)nc2N)cc1OC", "B-score": 1.72}, {"smiles": "O=C1c2oc3ccc(Br)cc3c(=O)c2C(c2cccc(F)c2)N1CCO", "note": "(configuration not stated)", "B-score": -0.882}, {"smiles": "O=C(Nc1cccc(F)c1)c1ccc(S(=O)(=O)N2CCCC2)cc1", "B-score": -0.728}, {"smiles": "COc1ccc(CCNC(=O)CCn2c(=O)oc3ccccc32)cc1OC", "B-score": "6.86 (active)"}, {"smiles": "Cc1ccc(N(CC(O)CN2CCCC2)S(=O)(=O)c2ccccc2)cc1", "note": "(configuration not stated)", "B-score": 0.09}, {"smiles": "Cc1ccccc1C(=O)Nc1cccc(-c2nnc(SCC(=O)O)n2C)c1", "B-score": -0.574}, {"smiles": "O=C(c1cccc(C(=O)N2CCc3ccccc32)n1)N1CCc2ccccc21", "B-score": 0.928}, {"smiles": "COc1ccc(OC)c(C(c2nnnn2C(C)(C)C)N2CCc3ccccc3C2)c1", "note": "(configuration not stated)", "B-score": "-4.02 (active)"}, {"smiles": "O=C(COC(=O)c1ccc(Oc2ccccc2)cc1)Nc1nnc(-c2ccccc2)o1", "B-score": -1.16}, {"smiles": "CNC(=O)c1c(NC(=O)c2ccc(S(=O)(=O)N3CCOCC3)cc2)sc2c1CCC2", "B-score": 0.787}, {"smiles": "CCOc1cc(N2CCOCC2)c(OCC)cc1NC(=O)COc1cccc2cccnc12", "B-score": "-6.32 (active)"}, {"smiles": "CCn1ncc(C2=NOC(C(=O)Nc3ccccc3C(=O)OC)C2)c1C", "note": "(configuration not stated)", "B-score": "13.2 (active)"}, {"smiles": "O=C(CN1CCOCC1)Nc1c2c(nc3c1CCC3)CCC2", "B-score": 2.06}, {"smiles": "CCOc1cccc(-c2nnc3sc(COc4ccc(OC)cc4)nn23)c1", "B-score": -0.0728}, {"smiles": "O=C1Nc2c(Br)cc(Br)cc2C1(O)N1CCOCC1", "note": "(configuration not stated)", "B-score": 0.955}, {"smiles": "O=C(CN1CCN(c2nc(-c3ccccc3)cs2)CC1)NCc1ccc2c(c1)OCO2", "B-score": -0.0459}, {"smiles": "c1ccc(-c2nnc3n2NC(c2ccc4c(c2)OCO4)S3)cc1", "note": "(configuration not stated)", "B-score": "7.49 (active)"}, {"smiles": "O=C(c1ccco1)N1CCN(c2cccc(Cl)c2)CC1", "B-score": -0.482}, {"smiles": "Cc1cc(C)c2c(n1)nn1c(N3CCN(c4cccc(Cl)c4)CC3)cc(C)nc21", "B-score": -0.0327}, {"smiles": "CCCCc1c(O)nc2n(c1=O)CCS2", "B-score": "3.41 (active)"}, {"smiles": "COC(=O)C(C)C1Sc2ccccc2NC1=O", "note": "(configuration not stated)", "B-score": "4.51 (active)"}, {"smiles": "COc1ccc(-c2n[nH]c(C)c2-c2ccc(OC)c(OC)c2)c(O)c1", "B-score": "2.72 (active)"}, {"smiles": "Cc1cc(=O)oc(C)c1C(=O)Nc1cnc2ccccc2c1", "B-score": -0.206}, {"smiles": "Cc1cccc2cc(C#N)c(N3CCCC3)nc12", "B-score": -0.4}, {"smiles": "Cn1c(=O)[nH]c(=O)c2c1nc(N1CCN(CCO)CC1)n2CCSc1nc2ccccc2s1", "B-score": 0.525}, {"smiles": "CC(C)(C)Oc1ncc(Br)c(OC(C)(C)C)n1", "B-score": 0.0357}, {"smiles": "O=C(C1CCN(CC2CCCCC2)CC1)N1CCCC1", "B-score": 0.0452}, {"smiles": "CC(C)OCCCNc1ncnc2c1[nH]c1ccc(F)cc12", "B-score": "-3.37 (active)"}, {"smiles": "CC(C)(C)NC(=O)C(c1ccncc1)N(C(=O)CNC(=O)c1ccco1)c1ccc2c(c1)OCO2", "note": "(configuration not stated)", "B-score": 1.5}, {"smiles": "Cc1cccc(-n2nc3c(c2NC(=O)c2ccc(Br)o2)CSC3)c1C", "B-score": 0.109}, {"smiles": "Cc1ccc2c(c1)N(CCCC(=O)NCc1cccnc1)C(=O)CO2", "B-score": -0.742}, {"smiles": "COCCNCCOCCOc1cccc(OC)c1", "B-score": -0.824}, {"smiles": "COc1ccc(CCNC(=O)C2CCN(c3nn4c(=O)cc(C)nc4s3)CC2)cc1OC", "B-score": -0.543}, {"smiles": "O=c1cc(CSc2ccccn2)nc(N2CCN(c3ccccc3)CC2)[nH]1", "B-score": 0.00444}, {"smiles": "O=C(C1CCC1)N1CCc2cc(S(=O)(=O)NCc3cccnc3)ccc21", "B-score": "4.59 (active)"}, {"smiles": "Cc1ccnc(N2CCCC(C(=O)Nc3cc(F)ccc3C)C2)n1", "note": "(configuration not stated)", "B-score": -0.197}, {"smiles": "COc1ccc2c(Cl)c(-c3nnco3)sc2c1", "B-score": -2.33}, {"smiles": "CCc1ccc(N(CC)c2ncnc3nc[nH]c23)cc1", "B-score": -4}, {"smiles": "COc1cc(OC)c(NC(=O)c2ccc(Br)o2)cc1Cl", "B-score": -0.284}, {"smiles": "CC(C)n1c(C(O)c2ccccc2)nc2ccccc21", "note": "(configuration not stated)", "B-score": "3.08 (active)"}, {"smiles": "COc1ccc(-c2nnn(Cc3nc(N)nc(N4CCCCC4)n3)n2)cc1", "B-score": "5 (active)"}, {"smiles": "Cc1onc(-c2ccccc2)c1C(=O)Nc1ccccc1C#N", "B-score": "-4.73 (active)"}, {"smiles": "COc1ccc(Nc2oc(-c3ccccc3Cl)nc2C#N)cc1", "B-score": "6.96 (active)"}, {"smiles": "COc1ccc(CCN(C)CCN2C(=O)c3ccccc3C2=O)cc1OC", "B-score": 0.821}, {"smiles": "COc1ccccc1-c1nnc(SCC(=O)Nc2ccccc2)o1", "B-score": -1.39}, {"smiles": "CCOc1ccccc1/C=c1\\sc2nc(-c3ccco3)nn2c1=O", "B-score": -0.399}, {"smiles": "COc1ccc(OC)c(S(=O)(=O)Nc2ccccc2F)c1", "B-score": 0.662}, {"smiles": "CCCC(C)n1[nH]c(=O)c2c(C)cc(C)nc21", "note": "(configuration not stated)", "B-score": 1.59}, {"smiles": "Cc1ccc(-n2nc3c(c2NC(=O)CCC2CCCCC2)CS(=O)C3)cc1", "note": "(configuration not stated)", "B-score": -0.56}, {"smiles": "COc1ccc(S(=O)(=O)N(C)CC(=O)Nc2ccc3c(c2)OCCO3)cc1OC", "B-score": "3.86 (active)"}, {"smiles": "Cc1ccc(OCCCC(=O)N2CCOCC2)c(C)c1", "B-score": -1.03}, {"smiles": "CCOCCc1c(O)nc(SCC(=O)NCc2ccco2)[nH]c1=O", "B-score": 1.04}, {"smiles": "CC1=C2C(=O)OC(c3ccoc3)C2(C)CCC1", "note": "(configuration not stated)", "B-score": -0.874}, {"smiles": "CCOC(=O)Cc1c(C)nc2c(C#N)c(C)nn2c1C", "B-score": -0.671}, {"smiles": "Cc1ccc(S(=O)(=O)c2c(N)n(C)c3nc4ccccc4nc23)cc1", "B-score": "8.84 (active)"}, {"smiles": "COc1ccc(N2CCN(CCNC(=O)c3nnc(Cc4c(F)cccc4Cl)o3)CC2)cc1", "B-score": -1.8}, {"smiles": "COc1ccc(C(=O)c2oc3ccc(Br)cc3c2NC(C)=O)cc1", "B-score": -0.206}, {"smiles": "COc1ccc(CCNC(=O)CCCCn2c(=O)[nH]c3ccccc3c2=O)cc1OC", "B-score": 0.358}, {"smiles": "NC(=O)c1ccccc1NC(=O)c1ccccc1F", "B-score": -0.754}, {"smiles": "Cc1noc(C)c1S(=O)(=O)N(CC(=O)NCc1ccc(Cl)cc1)c1ccc2c(c1)OCO2", "B-score": 0.0431}, {"smiles": "COC(=O)c1ccc(NC(=O)CSc2nnc(Cc3cccn3C)n2-c2ccc(F)cc2)cc1", "B-score": -0.00937}, {"smiles": "CCOc1ccc2c(c1)cc(CN(C(=O)CC)C1CCCCC1)c1nnnn12", "B-score": "12.6 (active)"}, {"smiles": "CCc1nc2ccccc2n(CCOCCOCCn2c(=O)c(CC)nc3ccccc32)c1=O", "B-score": 2.08}, {"smiles": "COCCNc1nc(-n2nc(C)cc2C)nc2sc3c(c12)CCCC3", "B-score": 0.116}, {"smiles": "C=CCn1c(N)c(S(=O)(=O)c2cccs2)c2nc3ccccc3nc21", "B-score": -0.811}, {"smiles": "O=C(COc1ccccc1Cl)Nn1cnnc1", "B-score": -0.264}, {"smiles": "CCC/C(O)=C1\\C(=O)CC(C)(C)CC1=Nc1ccccc1OC", "B-score": 0.24}, {"smiles": "CCOC(=O)c1cc(-c2ccc(Cl)s2)nc2c1c(C)nn2C", "B-score": 0.665}, {"smiles": "CNC(=O)C1CC(=O)N(Cc2ccc3c(c2)OCO3)C(=Nc2ccc(F)cc2)S1", "note": "(configuration not stated)", "B-score": "-4.24 (active)"}, {"smiles": "CCOc1ccc(C(=O)Nc2cc(OC)ccc2OC)cc1", "B-score": 0.0877}, {"smiles": "CC(=O)Nc1ccc(S(=O)(=O)N2CCC(N(C)CCC(C)C)CC2)cc1", "B-score": -0.0927}, {"smiles": "O=C(O)CCCC(=O)Nc1ccccc1-n1ccnc1", "B-score": -0.0259}, {"smiles": "Cc1cc(C)c2c(n1)nn1c(N3CCOCC3)cc(C)nc21", "B-score": 1.9}, {"smiles": "COc1ccc(-c2ccc(Nc3ccc(S(=O)(=O)N4CCCC4)cc3)nn2)cc1OC", "B-score": 1.72}, {"smiles": "NS(=O)(=O)c1ccc(NS(=O)(=O)/C=C/c2ccccc2)cc1", "B-score": 0.545}, {"smiles": "CCOC(=O)C(C)Oc1cccc2c(=O)n(CC(=O)N3CCc4ccccc43)ccc12", "note": "(configuration not stated)", "B-score": 0.245}, {"smiles": "OC(COc1cccc(OCC(O)CN2CCCC2)c1)CN1CCCC1", "note": "(configuration not stated)", "B-score": -0.368}, {"smiles": "Cc1cccc(-n2ncc3c(N4CCc5ccccc54)ncnc32)c1", "B-score": -0.748}, {"smiles": "COc1cccc(-n2cc3c(c2-c2ccccc2)c(=O)n(C)c(=O)n3C)c1", "B-score": 0.281}, {"smiles": "Cc1ccc(-c2nnc(SC(C)C#N)n2N)cc1", "note": "(configuration not stated)", "B-score": -0.328}, {"smiles": "CC(=O)N1CCc2cc(S(=O)(=O)Nc3ccccc3N3CCN(C)CC3)ccc21", "B-score": -0.699}, {"smiles": "O=C(NCc1cccnc1)c1ccc(CS(=O)(=O)c2ccc(Br)cc2)o1", "B-score": -0.0969}, {"smiles": "O=c1cc(-c2ccccc2)nc(N2CCCCC2)[nH]1", "B-score": "4.97 (active)"}, {"smiles": "O=C(CCSc1ccccc1)NCCSc1ccccn1", "B-score": 0.117}, {"smiles": "Cc1ccc(-c2noc(CSc3nnnn3-c3ccccc3)n2)cc1", "B-score": 0.0126}, {"smiles": "COCCCn1c(CCC(=O)O)ccc1-c1ccc(F)cc1", "B-score": 0.034}, {"smiles": "COc1ccc(C(=O)N2CCC(C(=O)Nc3cccc(C)c3)CC2)cc1OC", "B-score": -0.521}, {"smiles": "CC(=O)CCS(=O)(=O)c1ccc(C)c(C)c1", "B-score": 1.88}, {"smiles": "CCn1c(SCC(=O)Nc2ccc3c(c2)OCCO3)nc2c(c1=O)SC(C)C2", "note": "(configuration not stated)", "B-score": 2}, {"smiles": "Cc1nc2c(-c3ccc(F)cc3)c(C)nn2c(C)c1CCC(=O)N1CCN(c2ccccn2)CC1", "B-score": -0.178}, {"smiles": "O=C(Nc1nnc(-c2ccc(Cl)cc2)o1)c1ccccc1Br", "B-score": -0.685}, {"smiles": "CC1(C)CC(=O)C=C(NCCCNC2CCCCC2)C1", "B-score": -0.045}, {"smiles": "CC1=C(C(N)=O)C(c2ccc3c(c2)OCO3)n2nc(-c3cccc(C)c3)nc2N1", "note": "(configuration not stated)", "B-score": 0.00602}, {"smiles": "CCC(=NC1CC(C)(C)NC(C)(C)C1)C1=C(O)CC(C)(C)CC1=O", "B-score": -0.239}, {"smiles": "CCOc1cc(/C=N/O)cc(Br)c1OC", "B-score": "10.9 (active)"}, {"smiles": "C=C1c2cc(CC)ccc2NC(=O)N1c1ccc(C)cc1", "B-score": -1.84}, {"smiles": "COC(=O)c1cnn2c(C(F)(F)F)cc(-c3ccco3)nc12", "B-score": 1.18}]}]}
